According to the supplement of paper PMC12819154, “High-throughput peptide-centric local stability assay extends protein–ligand identification to membrane proteins, tissues and bacteria” (Nature Structural & Molecular Biology, 2025):

These targets were tested with CN[C@@H]1C[C@H]2O[C@@](C)([C@@H]1OC)n1c3ccccc3c3c4c(c5c6ccccc6n2c5c31)C(=O)NC4 [staurosporine] (assay: log2 fold change of tryptic peptide abundance, ligand vs vehicle (limited proteolysis) (log2 ratio); higher = more trypsin-susceptible (destabilized)). Settings: ligand concentration: 20 uM; sample: K562 cleared lysate; digestion: 4 min, 22 C (HT-PELSA RT4min, Orbitrap Astral).

Chain of UniProt Q8N4C8 (Q8N4C8 whole entry, looked up): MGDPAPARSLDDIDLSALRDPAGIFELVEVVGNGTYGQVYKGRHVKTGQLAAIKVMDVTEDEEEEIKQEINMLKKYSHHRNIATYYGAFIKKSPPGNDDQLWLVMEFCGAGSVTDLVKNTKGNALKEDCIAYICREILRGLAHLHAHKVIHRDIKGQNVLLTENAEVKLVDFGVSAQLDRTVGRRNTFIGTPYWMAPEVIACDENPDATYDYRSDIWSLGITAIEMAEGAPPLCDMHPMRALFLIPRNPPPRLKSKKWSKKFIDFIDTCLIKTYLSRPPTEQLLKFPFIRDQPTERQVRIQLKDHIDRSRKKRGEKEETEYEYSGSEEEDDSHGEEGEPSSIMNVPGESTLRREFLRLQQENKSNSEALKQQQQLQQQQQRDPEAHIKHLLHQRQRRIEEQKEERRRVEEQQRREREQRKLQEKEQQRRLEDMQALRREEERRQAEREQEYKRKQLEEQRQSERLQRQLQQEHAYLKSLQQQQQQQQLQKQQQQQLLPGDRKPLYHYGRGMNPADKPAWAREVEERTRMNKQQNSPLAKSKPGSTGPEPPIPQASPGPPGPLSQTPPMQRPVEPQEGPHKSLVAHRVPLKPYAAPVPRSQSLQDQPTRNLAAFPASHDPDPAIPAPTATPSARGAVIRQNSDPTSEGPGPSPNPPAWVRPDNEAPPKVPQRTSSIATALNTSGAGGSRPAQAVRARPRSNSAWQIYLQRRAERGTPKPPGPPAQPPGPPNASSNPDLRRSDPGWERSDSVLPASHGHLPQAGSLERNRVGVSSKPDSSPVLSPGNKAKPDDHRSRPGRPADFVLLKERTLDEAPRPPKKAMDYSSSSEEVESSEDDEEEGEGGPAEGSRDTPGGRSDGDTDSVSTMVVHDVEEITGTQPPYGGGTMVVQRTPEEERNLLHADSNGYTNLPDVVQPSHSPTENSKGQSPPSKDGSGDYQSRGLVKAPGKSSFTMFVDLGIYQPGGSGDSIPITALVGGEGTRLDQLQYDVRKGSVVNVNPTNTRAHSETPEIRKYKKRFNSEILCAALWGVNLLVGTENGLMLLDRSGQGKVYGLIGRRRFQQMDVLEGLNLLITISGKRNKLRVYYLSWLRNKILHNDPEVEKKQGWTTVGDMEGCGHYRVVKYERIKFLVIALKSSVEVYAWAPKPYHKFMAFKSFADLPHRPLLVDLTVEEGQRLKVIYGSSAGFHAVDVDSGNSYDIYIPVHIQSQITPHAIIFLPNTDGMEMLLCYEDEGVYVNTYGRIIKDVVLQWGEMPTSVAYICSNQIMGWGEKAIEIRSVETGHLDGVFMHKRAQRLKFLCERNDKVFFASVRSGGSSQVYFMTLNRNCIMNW
Chain of UniProt Q13188 (Q13188 whole entry): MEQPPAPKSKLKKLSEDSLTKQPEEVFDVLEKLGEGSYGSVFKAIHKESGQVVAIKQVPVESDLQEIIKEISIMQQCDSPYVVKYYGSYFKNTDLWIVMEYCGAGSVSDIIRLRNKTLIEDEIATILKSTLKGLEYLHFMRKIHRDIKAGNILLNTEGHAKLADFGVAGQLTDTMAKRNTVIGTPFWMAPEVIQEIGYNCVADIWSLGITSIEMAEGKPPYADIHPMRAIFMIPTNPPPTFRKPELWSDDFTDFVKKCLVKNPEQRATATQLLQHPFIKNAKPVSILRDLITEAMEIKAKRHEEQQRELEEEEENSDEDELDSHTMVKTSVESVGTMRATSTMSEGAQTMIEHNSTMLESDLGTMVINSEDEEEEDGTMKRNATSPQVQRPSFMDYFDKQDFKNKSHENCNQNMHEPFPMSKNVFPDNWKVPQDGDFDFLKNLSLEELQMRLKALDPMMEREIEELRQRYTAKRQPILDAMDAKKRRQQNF
Chain of UniProt Q6A1A2 (Q6A1A2 whole entry): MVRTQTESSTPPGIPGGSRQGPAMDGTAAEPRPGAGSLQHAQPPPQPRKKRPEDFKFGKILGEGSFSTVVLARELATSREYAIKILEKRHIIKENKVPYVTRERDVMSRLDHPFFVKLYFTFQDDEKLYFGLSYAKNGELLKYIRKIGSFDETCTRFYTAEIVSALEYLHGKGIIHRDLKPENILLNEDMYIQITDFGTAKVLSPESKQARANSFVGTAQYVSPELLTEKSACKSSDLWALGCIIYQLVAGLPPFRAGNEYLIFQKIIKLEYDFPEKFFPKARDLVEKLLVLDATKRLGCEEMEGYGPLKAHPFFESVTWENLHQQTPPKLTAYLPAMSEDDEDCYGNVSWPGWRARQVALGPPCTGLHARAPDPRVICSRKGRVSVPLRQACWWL
Chain of UniProt Q9BZF3 (Q9BZF3 whole entry): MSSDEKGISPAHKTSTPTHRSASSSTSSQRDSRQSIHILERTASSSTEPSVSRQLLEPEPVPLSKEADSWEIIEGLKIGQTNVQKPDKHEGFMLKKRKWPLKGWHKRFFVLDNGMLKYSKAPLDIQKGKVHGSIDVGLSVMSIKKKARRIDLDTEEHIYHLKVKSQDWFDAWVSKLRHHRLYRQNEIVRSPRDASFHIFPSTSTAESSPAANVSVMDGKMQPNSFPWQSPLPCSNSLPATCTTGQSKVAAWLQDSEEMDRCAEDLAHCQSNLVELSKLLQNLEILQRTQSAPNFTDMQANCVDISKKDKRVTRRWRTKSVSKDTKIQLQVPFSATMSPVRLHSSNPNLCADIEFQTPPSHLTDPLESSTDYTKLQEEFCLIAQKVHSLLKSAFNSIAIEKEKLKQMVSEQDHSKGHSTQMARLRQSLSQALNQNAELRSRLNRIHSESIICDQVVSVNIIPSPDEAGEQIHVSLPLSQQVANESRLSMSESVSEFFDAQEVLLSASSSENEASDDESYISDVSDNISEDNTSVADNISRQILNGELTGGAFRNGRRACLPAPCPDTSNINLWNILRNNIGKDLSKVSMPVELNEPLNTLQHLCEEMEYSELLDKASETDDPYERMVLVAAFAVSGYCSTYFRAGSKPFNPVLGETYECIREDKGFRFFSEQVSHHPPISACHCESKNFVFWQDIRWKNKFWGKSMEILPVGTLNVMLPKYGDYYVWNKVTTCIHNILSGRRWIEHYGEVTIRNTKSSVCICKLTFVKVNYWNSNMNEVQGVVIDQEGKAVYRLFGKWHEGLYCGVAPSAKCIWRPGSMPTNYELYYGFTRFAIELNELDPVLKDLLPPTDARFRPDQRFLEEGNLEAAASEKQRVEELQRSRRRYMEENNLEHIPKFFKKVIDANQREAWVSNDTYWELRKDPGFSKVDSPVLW
Chain of UniProt Q9H9C1 (Q9H9C1 whole entry): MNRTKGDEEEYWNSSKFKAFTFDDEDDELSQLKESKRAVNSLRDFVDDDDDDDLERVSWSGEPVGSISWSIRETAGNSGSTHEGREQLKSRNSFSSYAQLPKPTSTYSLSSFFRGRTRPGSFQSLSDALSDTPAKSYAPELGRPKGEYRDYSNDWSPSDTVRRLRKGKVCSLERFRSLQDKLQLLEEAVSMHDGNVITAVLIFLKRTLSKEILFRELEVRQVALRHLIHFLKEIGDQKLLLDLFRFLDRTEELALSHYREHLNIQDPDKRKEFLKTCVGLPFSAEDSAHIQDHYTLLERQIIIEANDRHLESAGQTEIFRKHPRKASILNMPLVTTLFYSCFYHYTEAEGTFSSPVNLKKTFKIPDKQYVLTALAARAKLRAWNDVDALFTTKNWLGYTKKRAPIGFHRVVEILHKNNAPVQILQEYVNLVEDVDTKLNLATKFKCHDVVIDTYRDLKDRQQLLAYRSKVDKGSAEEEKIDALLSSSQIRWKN
Chain of UniProt O14802 (O14802 whole entry): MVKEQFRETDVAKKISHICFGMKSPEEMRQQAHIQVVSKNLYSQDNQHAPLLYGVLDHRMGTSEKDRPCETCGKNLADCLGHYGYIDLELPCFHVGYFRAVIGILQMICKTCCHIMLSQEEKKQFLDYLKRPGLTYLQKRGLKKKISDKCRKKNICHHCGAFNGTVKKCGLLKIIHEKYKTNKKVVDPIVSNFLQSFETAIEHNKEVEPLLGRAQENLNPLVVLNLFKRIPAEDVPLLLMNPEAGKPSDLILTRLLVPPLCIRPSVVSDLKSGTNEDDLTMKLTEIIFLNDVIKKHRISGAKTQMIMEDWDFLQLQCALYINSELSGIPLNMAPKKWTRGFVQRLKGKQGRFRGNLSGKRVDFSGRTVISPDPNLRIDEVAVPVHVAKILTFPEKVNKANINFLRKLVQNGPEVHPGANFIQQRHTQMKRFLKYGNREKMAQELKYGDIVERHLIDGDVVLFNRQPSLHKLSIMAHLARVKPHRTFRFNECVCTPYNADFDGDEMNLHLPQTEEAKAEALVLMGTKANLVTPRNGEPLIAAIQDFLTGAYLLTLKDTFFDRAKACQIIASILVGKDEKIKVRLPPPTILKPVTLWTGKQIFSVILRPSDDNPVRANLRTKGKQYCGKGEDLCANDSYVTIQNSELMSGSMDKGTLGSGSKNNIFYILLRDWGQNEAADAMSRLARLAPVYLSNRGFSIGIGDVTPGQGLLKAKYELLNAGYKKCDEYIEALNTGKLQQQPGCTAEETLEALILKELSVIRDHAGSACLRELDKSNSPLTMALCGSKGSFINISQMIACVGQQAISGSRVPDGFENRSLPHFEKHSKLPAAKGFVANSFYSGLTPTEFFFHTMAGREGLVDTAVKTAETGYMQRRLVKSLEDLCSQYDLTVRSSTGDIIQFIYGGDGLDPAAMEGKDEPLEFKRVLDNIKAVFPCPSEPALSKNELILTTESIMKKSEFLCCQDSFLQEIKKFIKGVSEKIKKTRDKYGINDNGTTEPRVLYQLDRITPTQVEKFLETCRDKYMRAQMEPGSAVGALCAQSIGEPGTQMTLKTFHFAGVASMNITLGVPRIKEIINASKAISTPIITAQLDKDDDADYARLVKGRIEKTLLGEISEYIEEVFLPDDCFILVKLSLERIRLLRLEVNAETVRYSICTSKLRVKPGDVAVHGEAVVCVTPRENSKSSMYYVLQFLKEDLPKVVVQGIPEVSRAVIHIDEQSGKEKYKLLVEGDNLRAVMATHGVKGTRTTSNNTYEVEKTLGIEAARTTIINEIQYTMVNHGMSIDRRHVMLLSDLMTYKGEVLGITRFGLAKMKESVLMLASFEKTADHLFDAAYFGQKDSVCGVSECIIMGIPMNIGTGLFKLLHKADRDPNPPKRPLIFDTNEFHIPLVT

Target | log2 fold change
UniProt P84022 (peptide sequence: TGQLDELEK, peptide start residue: 45) | 0.887
UniProt Q8N4C8 (peptide sequence: GNALKEDCIAYICR, peptide start residue: 122) | -0.573
UniProt Q16512 (peptide sequence: IADFGLCK, peptide start residue: 756) | -2.52
UniProt P78527 (peptide sequence: GYGLFAGPCK, peptide start residue: 365) | 0.189
SDAD1 (peptide sequence: TLYTHIVTDIK, peptide start residue: 136) (UniProt Q9NVU7) | -0.683
UniProt Q8NEB9 (peptide sequence: SALMPAQLFFK, peptide start residue: 614) | -0.384
UniProt P62913 (peptide sequence: KLCLNICVGESGDR, peptide start residue: 19) | -0.237
SRPK1 (peptide sequence: HFTEDIQTR, peptide start residue: 507) (UniProt Q96SB4) | -1.75
HERC2 (peptide sequence: TLHSLTQWNGLINK, peptide start residue: 2152) (UniProt O95714) | -0.746
UniProt P61962 (peptide sequence: LMWIPDTK, peptide start residue: 74) | 0.374
RPL18A (peptide sequence: ARAHSIQIMKVEEIAASK, peptide start residue: 119) (UniProt Q02543) | 0.524
OSBP (peptide sequence: TRIPYKPNYSLNLWSIMK, peptide start residue: 407) (UniProt P22059) | 0.573
SLK (peptide sequence: LADFGVSAK, peptide start residue: 171) (UniProt Q9H2G2) | -3.91
UniProt Q9H9C1 (peptide sequence: LLLDLFR, peptide start residue: 239) | -1.26
UniProt Q13188 (peptide sequence: AIFMIPTNPPPTFR, peptide start residue: 232) | -3.02
POLR3A (peptide sequence: ISHICFGMK, peptide start residue: 15) (UniProt O14802) | 0.539
OSBPL6 (peptide sequence: NFVFWQDIR, peptide start residue: 687) (UniProt Q9BZF3) | -1.81
UniProt Q6A1A2 (peptide sequence: AHPFFESVTWENLHQQTPPK, peptide start residue: 338) | -1.74
DTNBP1 (peptide sequence: YEDTWAALHRR, peptide start residue: 55) (UniProt Q96EV8) | -0.512
INTS12 (peptide sequence: SVSCDNVSK, peptide start residue: 376) (UniProt Q96CB8) | 1.68
UniProt P45983 (peptide sequence: MLVIDASK, peptide start residue: 301) | -1.77
PRKAR1B (peptide sequence: NVLFAHLDDNER, peptide start residue: 135) (UniProt P31321) | 1.02
PMPCA (peptide sequence: LYLNVLNR, peptide start residue: 363) (UniProt Q10713) | -0.407
TROAP (peptide sequence: SCLTAIHCFHEAR, peptide start residue: 717) (UniProt Q12815) | 1.24
NSUN2 (peptide sequence: LAQEGIYTLYPFINSR, peptide start residue: 603) (UniProt Q08J23) | -0.339
UniProt O75582 (peptide sequence: VGIENFELLK, peptide start residue: 44) | -0.481
AKT1 (peptide sequence: HRVTMNEFEYLK, peptide start residue: 143) (UniProt P31749) | -0.676
RPS6KA4 (peptide sequence: VLGTGAYGK, peptide start residue: 54) (UniProt O75676) | -0.533
CLIC1 (peptide sequence: IGNCPFSQR, peptide start residue: 21) (UniProt O00299) | 0.243
